High-throughput results deposited in PubChem BioAssay by several laboratories.
Sampled rows, rich in hits. Any-hit rate of the full collection: about 2.8%.
MRP1 act: activates MRP-1. H69AR cells + doxorubicin, viability rescue, CellTiter-Glo. viability increase, % at 10 µM. hit rate 0.61% among 140,000. AID 799;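 active = viability gain under doxorubicin at or above a set limit, the compound median plus 3 SD, cut at about 4.7% in these data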;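 also: MRP-1 overexpressing cells given doxorubicin 25 µM after compound pretreatment; 18-22 h compound pretreatment then 72 h with doxorubicin before readout; 0% = doxorubicin-only wells and 100% = vehicle-treated cells without doxorubicin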
Smad3 FoxH1 inh: inhibitors of human Smad3 transcription factor binding; inhibition, % at 25 µM; hit rate 0.29% among 88,000; P84022; TR-FRET Smad3/Dy647-FoxH1 peptide binding, europium anti-His; AID 630;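 active = compounds that reduce the energy-transfer binding signal between the protein and its labelled peptide by more than half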;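 also: 0% = Smad3 plus labelled peptide maximal FRET and 100% = peptide-only background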
MRP resist rev: compounds reversing MRP-mediated drug resistance. H69AR cells + 2 uM doxorubicin, CellTiter-Glo, 72 h. differential viability (reversal), % at 10 µM. hit rate 0.04% among 85,000;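 active = viability drop by adding the cancer drug above about 55%, with treated viability meeting a 40% cutoff, limit read from the data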;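 also: viability without doxorubicin minus viability with 2 µM doxorubicin for each compound; larger differential means the compound sensitizes cells more to doxorubicin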
ERa SRC1 pot: enhances coactivator binding to human estrogen receptor alpha; P03372; TR-FRET ERalpha-LBD/SRC-Cy5 coactivator binding, 2 h; 100 = basal binding, no effect; coactivator binding (% of control), % at 25.6 µM; hit rate 1.3% among 86,000; in the data active = activity above about 200%;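 also: binding measured in presence of low estradiol as agonist stimulus; 0% = peptide alone without receptor and 100% = receptor with peptide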
ERa coact inh: ER-alpha (human) coactivator binding inhibition | AID 629 | TR-FRET ER-alpha LBD / SRC-1 peptide, estradiol-bound | hit rate 1.7% among 86,000 | inhibition, % at 25.6 µM | P03372; in the data active = inhibition above about 50%;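 also: 0% = receptor plus peptide control and 100% = peptide only without receptor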
ERb coact inh: blocks coactivator binding to human estrogen receptor beta | TR-FRET ER-beta LBD / SRC1-Cy5 peptide binding; receptor agonist-loaded with 1 µM estradiol | inhibition, % at 25.6 µM | hit rate 1.3% among 86,000 | AID 633;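 active = compounds whose percent inhibition of the receptor-coactivator binding signal exceeds about 50% in the single-dose screen, limit read from the data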;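 also: 0% = receptor plus peptide wells without compound and 100% = peptide-only wells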
Numbers without * were called inactive; x = no result given; [ ] = another dose, or the depositor's remark.

SMILES	MRP1 act	Smad3 FoxH1 inh	MRP resist rev	ERa SRC1 pot	ERa coact inh	ERb coact inh
O=C(Nc1cnc2ccccc2c1)c1ccco1	-1	-6	x	117	57*	-5
Cc1ccc(NC(=O)CSc2nnnn2-c2ccc3c(c2)OCO3)cc1C	-3	2	3	330*	56*[fluorescence artefact?]	38
CC(C)(C)c1ccc(C(=O)Oc2ccc3c(c2)OCC3=O)cc1	2	9	-10	101	9	-3
NC(N)=N[C@H](CC(=O)O)c1ccccc1	x	0	x	x	x	x
O=C(NCCn1ccc2ccccc21)c1ccc(S(=O)(=O)N2CCCCC2)cc1	-4	59*	-18	110	-8	35
CNC(=S)N(Cc1ccc2c(c1)OCO2)C1CC(=O)N(c2ccc(F)cc2)C1=O (stereo not given)	-4	x	x	x	x	x
Cc1ccc(S(=O)(=O)c2cc3c(=O)n4cccc(C)c4nc3n(CC3CCCO3)c2=N)cc1 (stereo not given)	x	-4	1	290*	-30	3
Cc1cccc(-c2nnc3n2N=C(c2ccc(Br)cc2)CS3)c1	x	16	-15	297*	56*[fluorescence artefact?]	38
COc1ccc(Cc2nnc(NC(=O)c3c(-c4ccccc4)noc3C)s2)cc1OC	9.5*	0	26	97	-6	-1
Cc1nn(-c2ccccc2)c(Cl)c1/C=N/Nc1ccc(S(=O)(=O)Nc2ccccc2C(=O)O)cc1[N+](=O)[O-]	-1	9	16	23	89*	64*
CN(C)CC(C)(C)CN1c2ccccc2Sc2ccccc21	x	4	x	x	x	x
c1ccc(Cc2nnc3sc(-c4ccco4)nn23)cc1	-2	-6	21	74	64*[fluorescence artefact?]	59*
CCOC(=O)CN1C(=O)C(C)(C)Oc2ccc(C(=O)Nc3ccccc3OC)cc21	5.3*	10	-6	104	6	-6
CCCNC(=O)C(=O)Nc1ccc(N(C)C)cc1	1	91*[fluorescence artefact?]	10	105	-2	-5
NC(=O)CSc1nnc2sc3ccccc3n12	-2	16	21	109	1	-8
Cc1ccc(-c2nn(C)c(=O)c3ccccc23)cc1CNC(=O)Cn1nc(-c2ccccc2)c2ccccc2c1=O	-3	26	-5	89	68*[fluorescence artefact?]	48
COc1cccc(/C=N/NC(=O)CNC(=O)c2ccc3c(c2)OCCO3)c1O	5.9*	x	x	x	x	x
COc1ccc(NC(=O)C(c2ccccc2)N(C)C(=O)c2ccc(=O)[nH]c2)cc1 (stereo not given)	0	x	x	x	x	x
CCN(CC)CCN(Cc1cc2cc(C)cc(C)c2[nH]c1=O)C(=S)NCc1ccco1	23*	x	x	x	x	x
CNC(=O)CSc1nnc(COc2ccc(Cl)cc2)n1CCOC	9.8*	5	0	98	-3	-12
COC(=O)c1ccc2c(=O)n(CC3CCCO3)c(SCC(=O)Nc3ccccc3OC)nc2c1 (stereo not given)	-3	1	0	134	18	6
O=C(CCc1ccccc1)Nc1nnc(-c2cccs2)o1	-3	1	5	97	0	70*
CC/C(=N\NC(=O)C(N)=O)c1ccccc1O	5.1*	x	x	x	x	x
CCc1nc(SCC(=O)NCc2ccco2)c2c3c(sc2n1)CCCC3	-2	-11	-17	179	11	11
N=C(N)SCc1cc(Cl)cc(Cl)c1O	x	10	x	x	x	x
SMILES	MRP1 act	Smad3 FoxH1 inh	MRP resist rev	ERa SRC1 pot	ERa coact inh	ERb coact inh
COc1cc(OC)cc(C(=O)Nc2ccc(-n3cnnn3)c(C)c2)c1	0	11	-10	127	-6	-8
N=C(N)SCCN1CCCCC1	x	19	x	x	x	x
CC(C)CNc1nc(N)[nH]c(=O)c1NC=O	x	-2	x	x	x	x
Cc1cccc2cc(C(c3nnnn3C(C)(C)C)N(Cc3ccco3)CC3CCCO3)c(=O)[nH]c12 (stereo not given)	-3	8	-4	54	57*	66*[fluorescence artefact?]
O=C(NCc1ccc2c(c1)OCO2)c1ccc2c(=O)n(C3CCCC3)c(=O)[nH]c2c1	-1	13	6	109	3	6
CC(/C=N/NC(=O)c1ccc2nc(C)[nH]c2c1)=C\c1ccccc1	-5	x	x	x	x	x
Cc1cc(N)c2cc(NC(=O)Nc3ccc4nc(C)cc(N)c4c3)ccc2n1	x	18	x	x	x	x
Oc1cc(NCc2cccnc2)ccc1-c1nc2ccccc2o1	5.0*	16	9	102	24	17
COc1ccc(-c2nnc(Nc3nc4c(OC)cccc4s3)o2)c(OC)c1	-2	-5	-20	79	12	14
N#Cc1c(NC(=O)c2ccncc2)sc2c1CCC2	-3	4	-14	10	91*[fluorescence artefact?]	91*[fluorescence artefact?]
Cc1nn(C)cc1/C=C1\SC(=S)NC1=O	-3	x	x	x	x	x
